Assay results from the supplement of paper PMC10849652.
Targets with a hit are over-represented here; the source holds about 8,800 in all. About 0.5% of all pairs of compound and target were hits.

Legend:
Experiment in all cases: log2 fold change, soluble protein after heating vs DMSO (PISA); higher = thermal stabilisation; K562 lysate, 10 uM; active = over 0.2 and 3.5 SD of the protein, either way, in both replicates (recomputed)
[1] = compound: C1=CC=C(C=C1)[C@H](COC2=CC3=C(C=C2)NC(=O)N3)NC(=O)C4=CC=CN(C4=O)CC5=CC(=C(C=C5)F)F
Procedure, shortened: (§1)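 The values are log-two fold changes in thermal stability compared with solvent controls and come from duplicates. They were obtained by TMTpro 16plex LC-MS/MS, with channel sums equalised, on the supernatant after 21,000xg for 90 min. That supernatant came from crude K562 extract at 1 mg/mL protein treated with 10 μM compound for 30 min, heated for 3 min across 48°C-58°C, pooled and brought to 0.5% NP-40 at 4°C.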

[2] = compound: CC1=C(SC2=C1C(=N[C@H](C3=NN=C(N32)C)CC(=O)N)C4=CC=C(C=C4)Cl)C
Procedure, shortened: as §1

[3] = compound: CC1=C2C(=CC=C1)N=C(N(C2=O)C3=CC=CC=C3C)CN4C=NC5=C(N=CN=C54)N
Procedure, shortened: as §1

[4] = compound: Cc1sc2c(c1C)C(c1ccc(Cl)cc1)=N[C@@H](CC(=O)OC(C)(C)C)c1nnc(C)n1-2
Procedure, shortened: as §1

[5] = compound: c1ccc([C@@H]2C[C@H]2NC2CCNCC2)cc1
Procedure, shortened: as §1

Measured: log2 fold change

RPL31 (UniProt P62899)
inactive: [1] 0.016 | [2] 0.013 | [3] -0.027 | [4] 0.041 | [5] -0.022

RBMX (UniProt P38159)
Sequence of UniProt P38159 (P38159 whole entry, looked up): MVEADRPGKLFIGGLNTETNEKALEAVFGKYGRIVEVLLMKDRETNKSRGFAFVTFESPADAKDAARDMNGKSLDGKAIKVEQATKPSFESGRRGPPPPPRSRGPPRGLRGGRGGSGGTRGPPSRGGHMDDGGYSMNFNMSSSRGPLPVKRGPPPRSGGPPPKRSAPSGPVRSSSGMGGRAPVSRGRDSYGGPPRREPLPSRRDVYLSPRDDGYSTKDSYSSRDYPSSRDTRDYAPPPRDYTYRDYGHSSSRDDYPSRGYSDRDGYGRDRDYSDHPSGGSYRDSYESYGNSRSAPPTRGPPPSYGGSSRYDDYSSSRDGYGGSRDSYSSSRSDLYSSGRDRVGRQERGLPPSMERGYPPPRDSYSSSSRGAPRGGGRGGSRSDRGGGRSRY
inactive: [1] 0.089 | [2] -0.01 | [3] -0.004 | [4] -0.015 | [5] -0.072

RBBP8 isoform 2 (UniProt Q99708)
Sequence of UniProt Q99708 (Q99708 whole entry, looked up): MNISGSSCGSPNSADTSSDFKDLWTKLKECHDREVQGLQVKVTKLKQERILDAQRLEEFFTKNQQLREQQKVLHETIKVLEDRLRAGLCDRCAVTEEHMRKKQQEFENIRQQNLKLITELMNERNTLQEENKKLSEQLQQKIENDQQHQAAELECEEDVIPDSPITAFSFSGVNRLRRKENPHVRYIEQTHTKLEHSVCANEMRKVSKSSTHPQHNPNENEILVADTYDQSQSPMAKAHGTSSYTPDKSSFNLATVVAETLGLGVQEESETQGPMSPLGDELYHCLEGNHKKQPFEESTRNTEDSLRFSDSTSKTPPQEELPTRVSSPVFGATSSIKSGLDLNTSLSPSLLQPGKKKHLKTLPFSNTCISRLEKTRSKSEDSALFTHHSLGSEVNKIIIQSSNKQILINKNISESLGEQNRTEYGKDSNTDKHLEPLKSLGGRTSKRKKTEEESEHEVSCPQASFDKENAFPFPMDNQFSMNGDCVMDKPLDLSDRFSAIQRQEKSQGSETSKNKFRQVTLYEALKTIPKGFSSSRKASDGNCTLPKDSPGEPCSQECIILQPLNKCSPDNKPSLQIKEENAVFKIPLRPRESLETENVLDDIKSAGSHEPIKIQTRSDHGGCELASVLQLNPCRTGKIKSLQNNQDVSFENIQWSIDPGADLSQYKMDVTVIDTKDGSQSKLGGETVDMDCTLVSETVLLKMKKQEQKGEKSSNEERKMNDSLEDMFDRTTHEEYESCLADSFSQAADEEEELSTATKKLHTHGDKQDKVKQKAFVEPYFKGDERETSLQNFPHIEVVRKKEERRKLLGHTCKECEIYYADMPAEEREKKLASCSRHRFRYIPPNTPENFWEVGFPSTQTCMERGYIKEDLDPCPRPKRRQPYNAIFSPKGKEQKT
inactive: [1] -0.031 | [2] -0.133 | [3] 0.093 | [4] 0.046 | [5] -0.014

RASA2 (UniProt Q15283)
Sequence of UniProt Q15283 (Q15283 whole entry, looked up): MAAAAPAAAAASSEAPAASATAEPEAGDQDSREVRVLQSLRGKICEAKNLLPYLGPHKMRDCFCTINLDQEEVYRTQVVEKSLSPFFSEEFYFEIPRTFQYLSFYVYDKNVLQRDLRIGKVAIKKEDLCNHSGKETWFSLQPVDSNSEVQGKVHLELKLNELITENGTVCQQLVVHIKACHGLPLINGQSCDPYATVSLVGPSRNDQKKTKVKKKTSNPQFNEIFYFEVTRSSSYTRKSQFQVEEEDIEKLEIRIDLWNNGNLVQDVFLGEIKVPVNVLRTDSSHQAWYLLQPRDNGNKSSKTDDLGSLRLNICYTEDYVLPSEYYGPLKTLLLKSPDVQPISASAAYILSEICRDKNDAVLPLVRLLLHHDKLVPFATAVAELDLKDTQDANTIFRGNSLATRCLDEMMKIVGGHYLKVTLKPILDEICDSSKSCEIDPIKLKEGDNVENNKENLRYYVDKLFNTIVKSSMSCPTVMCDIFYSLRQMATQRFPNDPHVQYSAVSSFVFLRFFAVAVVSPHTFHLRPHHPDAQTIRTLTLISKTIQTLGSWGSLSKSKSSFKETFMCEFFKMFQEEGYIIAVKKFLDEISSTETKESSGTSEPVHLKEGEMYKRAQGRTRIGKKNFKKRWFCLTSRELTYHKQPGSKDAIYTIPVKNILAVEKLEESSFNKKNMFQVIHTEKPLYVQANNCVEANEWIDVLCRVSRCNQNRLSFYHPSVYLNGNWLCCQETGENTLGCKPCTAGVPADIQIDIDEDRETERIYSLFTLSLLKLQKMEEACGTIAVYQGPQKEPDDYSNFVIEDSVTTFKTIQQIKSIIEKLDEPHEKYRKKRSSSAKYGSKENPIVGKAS
inactive: [1] -0.07 | [2] 0.045 | [3] 0.058 | [4] 0.025 | [5] 0.037

RBSN (UniProt Q9H1K0)
Sequence of UniProt Q9H1K0 (Q9H1K0 whole entry, looked up): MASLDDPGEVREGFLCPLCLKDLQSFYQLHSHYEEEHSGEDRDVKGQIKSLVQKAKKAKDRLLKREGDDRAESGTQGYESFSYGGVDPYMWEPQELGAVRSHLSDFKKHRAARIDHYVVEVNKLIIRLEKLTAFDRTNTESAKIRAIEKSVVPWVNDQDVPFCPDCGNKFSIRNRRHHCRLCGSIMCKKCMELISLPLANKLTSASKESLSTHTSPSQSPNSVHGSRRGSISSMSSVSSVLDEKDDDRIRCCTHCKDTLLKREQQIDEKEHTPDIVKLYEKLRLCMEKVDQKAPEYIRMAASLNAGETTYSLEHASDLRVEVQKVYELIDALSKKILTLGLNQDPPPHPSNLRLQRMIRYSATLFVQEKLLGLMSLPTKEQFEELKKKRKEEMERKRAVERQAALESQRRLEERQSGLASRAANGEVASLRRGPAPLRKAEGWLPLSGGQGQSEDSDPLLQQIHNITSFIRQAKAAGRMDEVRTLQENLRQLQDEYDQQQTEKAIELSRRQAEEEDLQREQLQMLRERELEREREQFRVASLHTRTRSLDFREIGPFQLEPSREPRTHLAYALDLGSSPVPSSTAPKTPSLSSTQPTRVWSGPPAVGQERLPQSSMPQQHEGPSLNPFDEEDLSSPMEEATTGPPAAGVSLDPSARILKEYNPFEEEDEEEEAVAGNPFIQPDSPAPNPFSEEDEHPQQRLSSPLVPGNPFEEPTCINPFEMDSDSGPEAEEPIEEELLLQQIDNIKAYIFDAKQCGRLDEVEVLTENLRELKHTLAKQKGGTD
inactive: [1] 0.031 | [2] 0.076 | [3] 0.087 | [4] 0.117 | [5] -0.019

SDHA (UniProt P31040)
inactive: [1] 0.114 | [2] -0.012 | [3] -0.012 | [4] 0.005 | [5] -0.007

RHOA (UniProt P61586)
inactive: [1] 0.177 | [2] 0.06 | [3] 0.038 | [4] 0.02 | [5] 0.07

SAMD4A (UniProt Q9UPU9)
Sequence of UniProt Q9UPU9 (Q9UPU9 whole entry, looked up): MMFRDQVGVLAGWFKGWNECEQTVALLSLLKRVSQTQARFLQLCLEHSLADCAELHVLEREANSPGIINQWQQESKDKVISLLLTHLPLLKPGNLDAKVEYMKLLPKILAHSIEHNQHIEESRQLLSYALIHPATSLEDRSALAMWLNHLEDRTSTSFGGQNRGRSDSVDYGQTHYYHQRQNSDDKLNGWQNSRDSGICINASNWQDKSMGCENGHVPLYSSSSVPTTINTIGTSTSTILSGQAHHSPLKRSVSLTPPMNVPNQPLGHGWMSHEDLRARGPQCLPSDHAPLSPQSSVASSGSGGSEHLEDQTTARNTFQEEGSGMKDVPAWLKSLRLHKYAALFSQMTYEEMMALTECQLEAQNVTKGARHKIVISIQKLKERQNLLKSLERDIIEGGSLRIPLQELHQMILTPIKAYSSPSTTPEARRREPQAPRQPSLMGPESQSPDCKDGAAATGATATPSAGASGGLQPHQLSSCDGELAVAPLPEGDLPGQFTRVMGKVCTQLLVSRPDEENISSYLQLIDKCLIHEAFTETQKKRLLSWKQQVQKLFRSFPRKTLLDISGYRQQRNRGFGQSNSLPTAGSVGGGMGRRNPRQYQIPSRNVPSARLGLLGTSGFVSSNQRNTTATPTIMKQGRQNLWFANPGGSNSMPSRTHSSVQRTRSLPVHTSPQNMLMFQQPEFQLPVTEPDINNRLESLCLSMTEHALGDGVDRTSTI
inactive: [1] 0.114 | [2] 0.086 | [3] -0.01 | [4] -0.079 | [5] -0.03

RPS6KA1 (UniProt Q15418)
Sequence of UniProt Q15418 (Q15418 whole entry, looked up): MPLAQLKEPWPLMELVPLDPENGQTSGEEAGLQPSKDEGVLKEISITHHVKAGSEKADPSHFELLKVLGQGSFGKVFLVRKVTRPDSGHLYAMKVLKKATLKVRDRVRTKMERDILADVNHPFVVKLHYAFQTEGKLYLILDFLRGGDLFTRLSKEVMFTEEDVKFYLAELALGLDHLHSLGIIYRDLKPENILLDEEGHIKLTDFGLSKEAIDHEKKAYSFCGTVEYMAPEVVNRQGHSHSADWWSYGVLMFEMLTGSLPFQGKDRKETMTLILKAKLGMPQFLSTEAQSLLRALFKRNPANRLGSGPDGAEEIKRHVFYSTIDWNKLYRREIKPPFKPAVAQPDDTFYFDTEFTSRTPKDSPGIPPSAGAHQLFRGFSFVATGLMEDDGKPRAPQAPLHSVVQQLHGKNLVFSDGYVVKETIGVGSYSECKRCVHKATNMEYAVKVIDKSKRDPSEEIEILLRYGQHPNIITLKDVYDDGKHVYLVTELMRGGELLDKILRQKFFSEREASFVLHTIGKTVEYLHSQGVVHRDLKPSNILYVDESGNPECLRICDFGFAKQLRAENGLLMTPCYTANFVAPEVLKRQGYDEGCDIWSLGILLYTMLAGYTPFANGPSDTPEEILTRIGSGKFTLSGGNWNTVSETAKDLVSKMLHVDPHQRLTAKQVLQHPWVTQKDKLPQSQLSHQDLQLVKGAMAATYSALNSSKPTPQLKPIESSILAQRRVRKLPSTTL
inactive: [1] -0.073 | [2] -0.064 | [3] -0.045 | [4] 0.015 | [5] -0.047

REXO4 (UniProt Q9GZR2)
inactive: [1] 0.009 | [2] -0.003 | [3] 0.029 | [4] 0.051 | [5] 0.138

RAB21 (UniProt Q9UL25)
Sequence of UniProt Q9UL25 (Q9UL25 whole entry, looked up): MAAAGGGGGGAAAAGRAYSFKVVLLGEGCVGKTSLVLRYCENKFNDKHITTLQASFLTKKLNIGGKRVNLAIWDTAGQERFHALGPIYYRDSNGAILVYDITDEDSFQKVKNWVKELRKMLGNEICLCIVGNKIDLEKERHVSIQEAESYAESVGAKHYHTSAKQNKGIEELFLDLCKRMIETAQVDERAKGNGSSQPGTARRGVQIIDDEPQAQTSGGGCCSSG
inactive: [1] -0.086 | [2] 0.036 | [3] 0.019 | [4] 0.055 | [5] 0.127

RAB6D (UniProt Q53S08)
Sequence of UniProt Q53S08 (Q53S08 whole entry, looked up): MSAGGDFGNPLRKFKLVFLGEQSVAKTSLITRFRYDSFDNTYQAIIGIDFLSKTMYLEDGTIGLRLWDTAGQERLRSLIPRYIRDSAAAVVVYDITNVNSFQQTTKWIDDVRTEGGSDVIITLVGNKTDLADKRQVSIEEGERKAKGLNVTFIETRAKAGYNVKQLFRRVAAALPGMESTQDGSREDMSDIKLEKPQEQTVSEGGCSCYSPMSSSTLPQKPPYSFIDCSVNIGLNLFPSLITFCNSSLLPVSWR
inactive: [1] -0.045 | [2] 0.01 | [3] 0.034 | [4] -0.003 | [5] -0.045

SERPINI1 (UniProt Q99574)
inactive: [1] 0.067 | [2] -0.033 | [3] 0.031 | [4] -0.011 | [5] -0.021

RPLP0P6 (UniProt Q8NHW5)
inactive: [1] 0.052 | [2] -0.038 | [3] -0.002 | [4] -0.026 | [5] -0.027
